Experimental data taken from PubChem BioAssay AID504725 (Broad Institute, 2011).
Measured potencies and affinities stand elsewhere. The source made the active and inactive calls. How the calls were made is not given here.

Target: KSHV LANA C-terminal domain (residues 932-1162) binding to LBS DNA (UniProt O40947)
Assay: KSHV LANA DNA-binding disruption – biochemical, fluorescence polarization, cherry-picked samples, dose response (AID 504725)
Details: MBP-C-LANA / FAM-LBS DNA fluorescence polarization, percent change from plate compound-well median; series mostly up to 35 µM

Compound | outcome
CCOC(=O)c1cnc(SC)nc1Sc1ccc(Cl)cc1Cl | inactive
Cc1noc(C)c1-c1nc(CSc2ccccc2)no1 | inactive
CC(C)c1ccc(CNc2ccc([N+](=O)[O-])cn2)cc1 | inactive
S=c1[nH]nc([C@@H]2C[C@H]2c2ccccc2)n1-c1ccccc1Cl | inactive
Nc1ccc(C(=O)Nc2ccc3c(O)cc(S(=O)(=O)O)cc3c2)cc1 | inactive
CCOC(=O)CN1NC2(CCCCCC2)NC1=S | inactive
O=C(O)C1C2C=CC(CC2)C1C(=O)O (stereo not given) | inactive
COc1ccc(S(=O)(=O)N2CCC(C(=O)N3CCCCC3)CC2)cc1 | inactive
Cc1ccc(CSc2ncnc3onc(C)c23)cc1 | inactive
Cc1ccc(C)c(OCC(=O)N(Cc2nnc(-c3ccccc3Cl)o2)C2CC2)c1 | inactive
Cc1ccc(OCC(=O)O/N=C(\N)Cc2ccc([N+](=O)[O-])cc2)cc1C | inactive
N=C1/C(=C\c2ccc(Br)o2)C(=O)N=C2SC(CC(=O)N3CCOCC3)=NN12 | inactive
Oc1ccccc1C=Nc1ccccc1-c1nc2ccccc2[nH]1 | inactive
Cc1ccc2c(c1)nnn2C1CCN(C(=O)c2cccs2)CC1 | inactive
CCOC(=O)CCCn1c(C)nc(=O)c(-c2ccccc2)c1C | inactive
O=C(NCC1CCCO1)c1cccc(S(=O)(=O)N(Cc2ccccc2)c2ccccc2)c1 (stereo not given) | inactive
O=C(O)CN1C(=O)/C(=C\c2cc(Br)ccc2OCc2ccc([N+](=O)[O-])cc2)SC1=S | inactive
O=C(O)c1cccc(-n2cccc2/C=C/[N+](=O)[O-])c1 | inactive
Cc1nnc(NC(=O)CN2C(=O)NC3(CCCC3)C2=O)s1 | inactive
Cc1cc(-c2nnc(SCC(=O)Nc3ccccc3)n2C)no1 | inactive
O=c1c2c(nc3cc(-c4ccc(F)cc4)[nH]n13)CCC2 | inactive
O=C(N/N=C/c1ccc(N2CCOCC2)cc1)c1ccccn1 | inactive
CCOCCCn1c(SCC(=O)NC(C)(C)C)nc2ccccc2c1=O | inactive
O=C(O)c1cccc(NC2=Nc3cccc4cccc2c34)c1 | inactive
Cc1ccc(NC(=O)CN2C(=O)N/C(=C/c3cc(C)n(-c4ccc(C(=O)O)cc4)c3C)C2=O)cc1 | inactive
N#C/C(=C\c1ccc(-c2ccccc2[N+](=O)[O-])o1)C(N)=O | inactive
COc1cc(OC)cc(C(=O)NC2CC3CCC(C2)N3C)c1 (stereo not given) | inactive
CCCc1cc(=O)oc2cc(C)cc(OCC(=O)O)c12 | inactive
CCOC(=O)c1ccc[n+](CC(=O)c2ccc(OC)cc2)c1 | inactive
CC(C)Cc1nc(SCC(=O)Nc2nnc(CC(C)C)s2)n[nH]1 | inactive
